UHRF1 binding – UHRF1 methyl-DNA binding inhibition; inhibition, % at 4.4 µM; Q96T88; UHRF1 binding to methylated oligo, TR-FRET; AID 687016; actives 0.75% (n = 370,000);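 also: UHRF1 SRA domain binding a hemimethylated CpG hairpin DNA probe; 0% = median of test compound wells and 100% = reference inhibitor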
Target sequence (Q96T88 whole entry, looked up, the tested form may be a part): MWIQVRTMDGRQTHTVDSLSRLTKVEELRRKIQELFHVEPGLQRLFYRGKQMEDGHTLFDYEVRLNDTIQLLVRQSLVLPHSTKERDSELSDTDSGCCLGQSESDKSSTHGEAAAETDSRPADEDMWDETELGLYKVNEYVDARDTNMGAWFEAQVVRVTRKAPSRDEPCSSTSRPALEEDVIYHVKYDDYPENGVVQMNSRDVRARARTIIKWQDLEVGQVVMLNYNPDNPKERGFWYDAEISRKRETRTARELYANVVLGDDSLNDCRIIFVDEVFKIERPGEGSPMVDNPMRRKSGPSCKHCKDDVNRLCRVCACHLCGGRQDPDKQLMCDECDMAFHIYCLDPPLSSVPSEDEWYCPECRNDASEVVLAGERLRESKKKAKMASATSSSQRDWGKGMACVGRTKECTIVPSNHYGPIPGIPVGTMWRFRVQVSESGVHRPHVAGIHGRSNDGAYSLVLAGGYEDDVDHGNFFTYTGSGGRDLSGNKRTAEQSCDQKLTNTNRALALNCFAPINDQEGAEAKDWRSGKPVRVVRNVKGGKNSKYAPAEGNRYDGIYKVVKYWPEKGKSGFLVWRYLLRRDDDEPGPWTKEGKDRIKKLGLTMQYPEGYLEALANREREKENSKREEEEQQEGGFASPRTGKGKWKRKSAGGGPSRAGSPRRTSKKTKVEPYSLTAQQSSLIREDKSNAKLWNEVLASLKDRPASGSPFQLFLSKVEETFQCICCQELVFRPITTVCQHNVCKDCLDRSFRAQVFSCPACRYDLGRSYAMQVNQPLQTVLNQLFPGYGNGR
PRMT1 FP inh – inhibitors of human PRMT1. Q99873. recombinant PRMT1, activity-based probe fluorescence polarization. inhibition, % at 2.79 µM. actives 1.3% (n = 370,000);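 active = inhibition above about 21% made by adding two undisclosed values, limit read from the data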
MBD2 inh – MBD2-methylated oligo binding inhibition. TR-FRET, MBD2 binding to methylated oligonucleotide. AID 686964. inhibition, % at 4.4 µM. actives 0.31% (n = 370,000); in the data active = inhibition above about 13%
LEDGF integ inh – blocks HIV-1 LEDGF/p75-dependent DNA integration; inhibition, % at 3.7 µM; TR-FRET IN-LEDGF/p75 DNA integration, Eu/Cy5; actives 0.64% (n = 370,000);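 active = inhibition above the screen-wide mean plus 3 SD, cut at about 13% in these data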;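 also: signal is the Cy5 over europium emission ratio at 671 and 618 nm; 0% = plate median of compound wells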
UHRF1 DNA bind – inhibits human UHRF1 binding to methylated oligonucleotide, MBD2 counter-screen; AID 720530; shares compounds with MBD2 inh; inhibition, % at 4.4 µM; actives 25% (n = 1,000); TR-FRET;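 also: UHRF1 SRA domain binding a labeled hemimethylated CpG hairpin DNA; 0% = vehicle only and 100% = reference inhibitor with vehicle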
MBD2 confirm – confirmation of human MBD2-DBD methylated oligonucleotide binding inhibitors | shares compounds with MBD2 inh | TR-FRET MBD2-DBD binding to methylated oligonucleotide | inhibition, % at 4.4 µM | actives 26% (n = 1,000); in the data active = inhibition above about 14%
IN multimer up – HIV-1 integrase multimerization activation, counter-screen | TR-FRET HIV-1 integrase multimerization, biochemical | actives 17% (n = 2,000) | AID 1053131 | shares compounds with LEDGF integ inh | activation, % at 7.7 µM; in the data active = activation above about 8.9%
TR-FRET interf – TR-FRET optical interference, LEDGF/p75 integration counter-screen; shares compounds with LEDGF integ inh; TR-FRET optical interference counterscreen, HIV-1 IN multimerization; inhibition, % at 7.7 µM; 2,000 tested, under 10 active; AID 1053135;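 active = inhibition above the mean over all tested compounds plus 3 SD, which no compound reached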;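 also: 0% = integrase with antibodies and DMSO and 100% = antibodies without integrase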
LEDGF integ conf – LEDGF/p75-dependent HIV-1 integration inhibition, confirmation. shares compounds with LEDGF integ inh. TR-FRET LEDGF/p75-dependent HIV-1 integration, biochemical. inhibition, % at 3.7 µM. actives 36% (n = 2,000). AID 1053136; in the data active = inhibition above about 14%
Starred values were filed as active, the others as inactive; . = not tested or not shown. An excerpt weighted towards active compounds, which were near 2.5% of everything screened. Rule as the data show it, unless noted: active = inhibition above about 21%; inactive = the rest.

SMILES	UHRF1 binding	PRMT1 FP inh	MBD2 inh	LEDGF integ inh	UHRF1 DNA bind	MBD2 confirm	IN multimer up	TR-FRET interf	LEDGF integ conf
O=c1c2cc(O)c(O)cc2oc2cc(O)c(C3OC(CO)C(O)C(O)C3O)c(O)c12 (configuration not stated)	60.3*	5.7	43.0*	81.6*	45.1*	40.2*	69.8*	-351.4	86.2*
COc1ccc(Br)cc1/C=c1\sc2nc(-c3ccco3)nn2c1=O	71.2*	10.7	23.2*	24.3*	21.8*	12.1	2.8	-13.9	15.1*
NC1=NC(=O)/C(=C\c2ccco2)S1	67.5*	63.3*	23.7*	61.5*	47.1*	23.8*	29.6*	-105.5	50.2*
O=C1Nc2ccc(S(=O)(=O)N3CCCC3)c3cccc1c23	-4.1	1.3	-12.3	2.8	.	.	.	.	.
CCOc1ccc(N2CC(C(=O)Nc3nnc(Cc4ccc(OC)cc4)s3)CC2=O)cc1 (configuration not stated)	64.9*	1.8	33.3*	15.3*	6.7	3.8	1.9	-9.3	3.5
CC1CCCC(CC(N)=O)CC1 (configuration not stated)	-3.6	0.2	-2.2	0.7	.	.	.	.	.
O=C1CC(=O)N(Cc2ccco2)C(=O)N1	93.3*	21.9*	64.2*	88.9*	99.7*	73.6*	17.9*	-90.0	87.2*
O=C1CSC(c2ccco2)N1 (configuration not stated)	-3.3	-0.3	0.2	4.3	.	.	.	.	.
O=Cc1cccc(OC(=O)/C=C/c2ccco2)c1	48.2*	5.3	17.4*	15.7*	48.1*	24.6*	11.1*	-40.0	35.6*
CCc1cc(=O)oc2cc(C)c(CN3CCCC3)c(O)c12	32.4*	14.0	14.6*	34.6*	16.1	10.9	6.0	-30.4	39.7*
O=C(COC(=O)c1ccc(O)cc1O)Nc1ccc2ccccc2c1	-1.2	5.3	3.6	-2.8	.	.	.	.	.
Cc1cc(NS(=O)(=O)c2ccc(NC(=S)NC(=O)c3cccnc3)cc2)no1	64.7*	4.4	27.1*	25.9*	4.2	1.9	1.6	-8.0	-0.6
CCOC(=O)N1CCN(C(=O)c2ccc3nc4ccsc4c(=O)n3c2)CC1	0.2	-0.6	-1.7	-4.5	.	.	.	.	.
CCC(=O)N1CCCC1(C)C(=O)Nc1cccc(Oc2ccccc2)c1 (configuration not stated)	1.3	1.1	1.5	-6.2	.	.	.	.	.
CCNc1nc(NC(C)C)nc(N(C#N)CC(=O)OC)n1	63.0*	1.5	31.9*	18.4*	7.4	3.8	-0.8	4.3	1.7
CCN1C(=O)CC(NCc2ccc3c(c2)OCO3)C1=O (configuration not stated)	1.0	2.8	-5.0	-0.2	.	.	.	.	.
Cn1cccc1CC(=O)NN=C/C=C\c1ccco1	85.2*	19.1	66.5*	81.2*	5.0	7.1	10.7*	-53.9	31.4*
COC(=O)CSCC(=O)Nc1nnc(-c2cccc(C)c2)s1	3.6	4.1	4.0	-3.2	.	.	.	.	.
COC(=O)c1sc2nc(-c3ccco3)ccc2c1N	55.1*	55.3*	16.1*	51.8*	7.9	-1.2	4.8	-24.0	8.0
O=C1C2CCCN2C(=S)N1C1CCCCC1 (configuration not stated)	1.1	5.2	4.9	-5.6	.	.	.	.	.
CCN(Cc1ccc2c(c1)OCO2)C(=O)CSc1nc(C)nc2sc(C)c(C)c12	0.2	-3.6	-0.2	3.8	.	.	.	.	.
C[C@H](O)[C@@H]1CN2CCc3c([nH]c4c(-c5ccccc5)cccc34)[C@@H]2C[C@@H]1N(C)C(=O)Nc1ccccc1	-1.2	3.5	-3.3	1.9	.	.	.	.	.
CN(CCC#N)C(=O)COC(=O)/C=C/c1cccs1	3.9	5.4	6.6	-7.5	.	.	.	.	.
Cc1ccc(CN(C)C(=O)CCNC(=O)c2ccc(Cl)cc2)o1	0.9	2.8	-3.5	1.6	.	.	.	.	.
CC(=O)c1cccc(OCc2cc(C(=O)N(C)CCc3ccccn3)no2)c1	0.8	0.9	-1.4	-1.0	.	.	.	.	.
SMILES	UHRF1 binding	PRMT1 FP inh	MBD2 inh	LEDGF integ inh	UHRF1 DNA bind	MBD2 confirm	IN multimer up	TR-FRET interf	LEDGF integ conf
O=C1COc2ccc(C(=O)COC(=O)Cc3ccccc3F)cc2N1	4.1	0.1	-1.8	2.9	.	.	.	.	.
CN(C(=O)CSc1nc(N)cc(N)n1)C1CCS(=O)(=O)C1 (configuration not stated)	3.3	5.7	0.2	-7.1	.	.	.	.	.
Cc1cc(C)c(S(=O)(=O)N2CCOC23CCN(S(C)(=O)=O)CC3)c(C)c1	2.7	0.3	3.4	-2.4	.	.	.	.	.
COc1ccc(OC)c(N2C(=O)[C@@H]3C(c4ccccc4Cl)=NO[C@@H]3C2=O)c1	66.9*	2.0	25.6*	22.9*	38.2*	18.0*	4.0	-20.0	26.0*
O=C(Nc1cccc(Cl)c1)Nc1c[nH]c(=O)[nH]c1=O	2.6	-5.4	-3.0	3.3	.	.	.	.	.
COc1ccc(-c2cc(=O)n(CCC#N)[nH]2)cc1	16.5	3.8	17.8*	42.4*	1.3	-0.2	-0.4	1.4	0.8
COc1cc(Br)c(C(=O)c2nccc3cc(OC)c(OC)cc23)cc1OC	24.9*	-0.8	14.0*	15.4*	36.5*	26.3*	2.7	-9.7	74.6*
FC(F)(F)C1=Nc2cccc3cccc(c23)N1	54.1*	6.3	33.8*	78.7*	9.1	1.8	57.1*	-205.2	57.0*
CCN(CC)c1ccc(NC(=O)CCS(=O)(=O)c2ccc(Br)cc2)c(C)c1	54.1*	2.9	25.4*	17.1*	63.2*	30.0*	35.3*	-127.9	12.2
O=C(CCc1nc(-c2ccc(Cl)cc2)no1)OCc1ccc(Br)cc1	27.6*	2.2	14.9*	15.8*	5.6	5.0	-0.4	1.9	-3.9
Cc1cc(NC(=O)c2ccc3sc([C@@H]4O[C@H](CO)[C@H](O)[C@H](O)[C@H]4O)nc3c2)no1	-1.8	0.2	-1.9	0.0	.	.	.	.	.
O=C(O)COc1ccc2c(c1)O/C(=C\c1ccco1)C2=O	63.0*	23.9*	14.8*	41.1*	42.4*	8.7	26.6*	-94.7	46.0*
COc1ccc(/C=N/NC(=O)c2cc(O)c(O)c(O)c2)cc1Cn1cc([N+](=O)[O-])cn1	28.4*	11.5	15.5*	68.9*	20.0	13.9*	53.6*	-270.1	86.7*
COc1cccc(CN2CCC2(C)C(=O)Nc2ccc3c(c2)CCN3C(C)=O)c1F (configuration not stated)	1.4	0.1	-2.2	-0.4	.	.	.	.	.

Assay outcomes (PubChem)
